Several values for one entry are separate records, joined by “and”; a condition that tells them apart may be missing. Equal entries are not always repeated. Inconclusive results are not listed. More than one record can exist for a structure, and the calls need not agree. Activity calls are given as the source filed them. Rule for the calls, unless noted: active = hit-call score of the fitted dose curve at least 0.9, where 1 is the maximum; inactive = score below 0.9.

Read-out in experiment [1]: Collagen I, COL1A1 (gene 1277)
Briefly: BSK_MyoF_CollagenI: BioMAP Diversity Plus: MyoF Assay for Collagen I Biomarker Activity (AID 2284238). Particulars: primary human lung fibroblasts. Summed up:
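ELISA readout of Collagen I after 24 h chemical treatment of primary human lung fibroblast cultures; gain of signal scored relative to DMSO vehicle baseline.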

Read-out in experiment [2]: Collagen III, COL3A1 (gene 1281)
Briefly: BSK_MyoF_CollagenIII: BioMAP Diversity Plus: MyoF Assay for Collagen III Biomarker Activity (AID 2284239). Particulars: primary human lung fibroblasts. Put shortly: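 Lung fibroblast culture; 24 h compound exposure; collagen III by ELISA; gain-of-signal fit vs DMSO baseline.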

Read-out in experiment [3]: Actin alpha 1 (ACTA1), ACTA1 (gene 58)
Put plainly: BSK_MyoF_ACTA1: BioMAP Diversity Plus: MyoF Assay for Actin alpha 1 (ACTA1) Biomarker Activity (AID 2284244). The conditions noted are these: primary human lung fibroblasts. Summed up:
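Cells were exposed to chemical for 24 h before a-SMA levels were quantified by ELISA in human lung fibroblasts. Increases were fitted against DMSO as negative control; parallel SRB staining (0.1% after 10% TCA fixation, 560 nm) assessed cytotoxicity.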

Read-out in experiment [4]: Interleukin 2 (IL2), IL2 (gene 3558)
Briefly: BSK_BT_xIL2: BioMAP Diversity Plus: BT Assay for Interleukin 2 (IL2) Biomarker Activity (AID 2284245). Particulars: primary human B cells with PBMC. Put shortly:
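The BT system combines human B cells with peripheral blood mononuclear cells. Twenty-four hours after chemical dosing, secreted IL-2 was measured with xMAP bead technology, and responses were analyzed as increases over DMSO controls.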

Read-out in experiment [5]: Basic fibroblast growth factor (bFGF), FGF2 (gene 2247)
Put plainly: BSK_MyoF_bFGF: BioMAP Diversity Plus: MyoF Assay for Basic fibroblast growth factor (bFGF) Biomarker Activity (AID 2284246). Particulars: primary human lung fibroblasts. Put shortly:
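Chemicals are added to human lung fibroblast cultures and incubated 24 h. bFGF is then measured by ELISA, while parallel cultures receive SRB staining for total protein as a cytotoxicity check. Data are fitted upward against DMSO.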

Read-out in experiment [6]: Collagen IV, COL4A1 (gene 1282)
Put plainly: BSK_MyoF_CollagenIV: BioMAP Diversity Plus: MyoF Assay for Collagen IV Biomarker Activity (AID 2284247). The conditions noted are these: primary human lung fibroblasts. Put shortly: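 Human lung fibroblast system, 24 h chemical exposure. Endpoint: Collagen IV by ELISA, upward fit vs DMSO.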

Read-out in experiment [7]: Vascular cell adhesion molecule 1 (VCAM1), VCAM1 (gene 7412)
Put plainly: BSK_BF4T_VCAM1: BioMAP Diversity Plus: BF4T Assay for Vascular cell adhesion molecule 1 (VCAM1) Biomarker Activity (AID 2284249). Particulars: primary human bronchial epithelial cells with fibroblasts. Put shortly: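 Cell-surface VCAM-1 quantified by ELISA after 24 h chemical exposure of human bronchial epithelial/dermal fibroblast co-cultures, with SRB staining in parallel wells for cytotoxicity; DMSO baseline, positive-direction fitting.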

Read-out in experiment [8]: Collagen I, COL1A1 (gene 1277)
Briefly: BSK_hDFCGF_CollagenI: BioMAP Diversity Plus: hDFCGF Assay for Collagen I Biomarker Activity (AID 2284250). Particulars: primary human foreskin fibroblasts. Put shortly: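 Collagen I ELISA, primary human foreskin fibroblasts, 24 h chemical exposure, DMSO = negative control/baseline, positive fitting direction.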

Read-out in experiment [9]: Plasminogen activator inhibitor-1 (PAI1), SERPINE1 (gene 5054)
Put plainly: BSK_KF3CT_PAI1: BioMAP Diversity Plus: KF3CT Assay for Plasminogen activator inhibitor-1 (PAI1) Biomarker Activity (AID 2284252). Particulars: primary human keratinocytes with fibroblasts. Put shortly: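 Cells (human keratinocytes co-cultured with foreskin fibroblasts) are exposed to test chemical for 24 h. PAI-1 is then measured by ELISA and analysed for signal gain against DMSO.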

Read-out in experiment [10]: Monocyte Chemoattractant Protein-1 (MCP1), CCL2 (gene 6347)
Briefly: BSK_IMphg_MCP1: BioMAP Diversity Plus: IMphg Assay for Monocyte Chemoattractant Protein-1 (MCP1) Biomarker Activity (AID 2284253). The conditions noted are these: primary human endothelial cells with macrophages. Summed up:
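ELISA readout of MCP-1 at 24 hours in IMphg co-cultures of venular endothelial cells and macrophages, normalised to DMSO; parallel cultures stained with sulforhodamine B for overt cytotoxicity.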

Read-out in experiment [11]: Interleukin-8 (IL8), CXCL8 (gene 3576)
Briefly: BSK_KF3CT_IL8: BioMAP Diversity Plus: KF3CT Assay for Interleukin-8 (IL8) Biomarker Activity (AID 2284254). The conditions noted are these: primary human keratinocytes with fibroblasts. Summed up:
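IL-8 read-out: ELISA, 24 h post-dose, human skin primary co-culture (keratinocytes + foreskin fibroblasts). DMSO = baseline; positive-direction fit.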

Experiment [12] in a line: TAMU_PeakParms_SingleDonor1434_QT: Texas A&M University (TAMU) 1.5-hr Human Induced Pluripotent Stem Cell (iPSC)-derived Cardiomyocytes Calcium (Ca+2) Flux Assay for Cardiotoxicity: QT (decay-rise ratio) (AID 2284235; active = hit-call score of the fitted dose curve at least 0.9, where 1 is the maximum). Put shortly:
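Decay/rise ratio of calcium-flux fluorescence scored after 90 min exposure (37C) of donor 1434 iPSC cardiomyocytes to 0.2–100 uM (0.5% DMSO). Beat-cessation and severe-notch points removed; POD is EC05, a 5% rise over DMSO.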

Experiment [13] can be described thus: CCTE_Mundy_HCI_Cortical_NOG_BPCount: CCTE's Neurite Outgrowth Assay in rat cortical cells for Branch Point Count, Mundy Lab (AID 2284237). Summed up:
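Measured 50.33 h after dosing, this morphology endpoint uses rat primary cortical cultures labelled for betaIII-tubulin. Branch points are quantified by high-content imaging, with DMSO as negative control and baseline.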

Experiment [14] is described as follows: CCTE_Mundy_HCI_hNP1_Casp3_7: CCTE's Caspase-Glo 3/7 Assay in human neuroprogenitor cells for Apoptosis, Mundy Lab (AID 2284240). Put shortly:
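Neuroepithelial-lineage stem cells from WA09 embryonic cells were treated with chemicals after 40–44 h of culture. Twenty-four hours later, caspase-3/7 activation was detected luminescently after a 30 min room-temperature reagent step, with DMSO as baseline.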

Experiment [15] in a line: CCTE_Mundy_HCI_hNP1_CellTiter: CCTE's Cell Titer-Glo 2 Assay in human neuroprogenitor cells for Viability, Mundy Lab (AID 2284241; active = hit-call score of the fitted dose curve at least 0.9, where 1 is the maximum). Put shortly:
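Measures ATP content in human neural progenitors derived from WA09 embryonic cells. Read-out at 26.5 hours after dosing, with DMSO serving as the negative control and baseline.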

Experiment [16] in a line: CCTE_Mundy_HCI_Cortical_Synap_Neur_Matur_NeuronCount: CCTE's Synaptogenesis and Neurite Maturation Assay in rat cortical cells for Neuron Count, Mundy Lab (AID 2284242; active = hit-call score of the fitted dose curve at least 0.9, where 1 is the maximum). Summed up: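 Cortical cells from rat are plated, treated with AraC at DIV 5, and exposed to test chemicals with a media change at DIV 7. At DIV 12 they are fixed and immunostained (MAP2, synaptophysin), and imaged neuron counts are compared against DMSO controls.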

Consider `CC(C)(C)c1cccc(O)c1`, for which the outcome in experiment [1], in experiment [2], in experiment [3], in experiment [4], in experiment [5] and in experiment [6] was inactive.

In general, AC50 refers to the concentration at which the activity in the assay is half-maximal. In the case of `OCC(F)(OC(F)(F)C(F)(OC(F)(F)C(F)(F)C(F)(F)F)C(F)(F)F)C(F)(F)F` (stereo not drawn), the AC50 in experiment [1] was 5.55 µM (active) and 3.38 µM (active); in [2] it was 5.14 µM (active) and 4.82 µM (active); in experiment [3], 3.43 µM (active) and 4.31 µM (active); in experiment [4] it was 4.97 µM (active); in experiment [6], 3.9 µM (active); in experiment [9], 5 µM (active) and 4.79 µM (active). Also, the AC50 in experiment [10] is 4.65 µM (active); in experiment [11] it was 4.96 µM (active). For the same compound, the outcome in [4], in [5], in [6], in experiment [7], in [8] and in experiment [10] was inactive. In addition, the outcome in [11] was inactive.

For the compound `CCCCCCCCCCCCS`, the half-maximal activity concentration (AC50) was 20 µM (active) in [1], 27.9 µM (active) in [2], 18.6 µM (active) in experiment [3] and 29 µM (active) in experiment [5]. The result in experiment [4] and in experiment [6] was inactive.

Turning to `c1ccc(Sc2ccccc2)cc1`, the half-maximal activity concentration (AC50) was 30.3 µM (active) in [1]; 34.2 µM (active) in [2]; 30.8 µM (active) in experiment [3]; 31.9 µM (active) in experiment [5]; 32.6 µM (active) in experiment [6]. Also, the result in experiment [4] was inactive.

`CCOC(=O)CCCCCCCCC(=O)OCC`: the result in [1], in experiment [2], in [3], in experiment [4], in experiment [5] and in [6] was inactive.

On to `CC1=CC(C)C(C=O)C(C)C1` (stereo not drawn) (tested in a mixture with another compound), for which the outcome in experiment [1], in experiment [2], in [3], in experiment [4], in experiment [5] and in [6] was inactive.

Take `O=C1OC2(c3ccc(O)cc3Oc3cc(O)ccc32)c2ccccc21`: the outcome in experiment [1], in [2], in experiment [3], in experiment [4], in experiment [5] and in [6] was inactive.

With `CNC(=C[N+](=O)[O-])NCCSCc1ccc(CN(C)C)o1`, the outcome in experiment [12] was inactive.

In the case of `N[C@@H](CCC(=O)O)C(=O)O`, the call in [13], in experiment [14], in experiment [15] and in experiment [16] was inactive.

With `OCCN1CCOCC1`, the outcome in [1], in experiment [3], in experiment [4], in experiment [5] and in experiment [6] was inactive. Besides, the AC50 in experiment [2] is 0.016 µM (active).

For the compound `CC(C)CCCC(C)(C)O`, the result in experiment [8], in experiment [9] and in [11] was inactive.

As for `CCCCN(CCO)CCO`, the result in experiment [8], in [9] and in [11] was inactive.

(Values after PubChem BioAssay (EPA / NIEHS).)
